Active and inactive are the calls of the source. How the source made its calls: active means hit-call score of the fitted dose curve at least 0.9, where 1 is the maximum; inactive means score below 0.9.
Experiments:
Conditions in all cases: mRNA level, 48 h; actives raise or lower the signal
[1] = read-out: Ezrin (EZR), EZR (gene 7430); assay: LTEA_HepaRG_EZR: Life Technologies and Expression Analysis (LTEA) Assay for Ezrin (EZR) using HepaRG (AID 2283491)
Outline: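 Gain or loss of EZR mRNA is scored relative to 0.5% DMSO in human HepaRG cultures treated 48 h with test chemicals in duplicate, eight half-log concentrations from 100 uM.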

[2] = read-out: Cytochrome P450 3A7 (Homo sapiens) (UniProt P24462); assay: LTEA_HepaRG_CYP3A7: Life Technologies and Expression Analysis (LTEA) Assay for CYP3A7 using HepaRG (AID 2283492)
Outline: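 Differentiated HepaRG cells in serum-free induction medium exposed 48 h in duplicate to 8-point half-log series from 100 uM top in 0.5% DMSO. CYP3A7 mRNA by qRT-PCR, normalized to ACTB/GAPDH/POLR2A, bidirectional fit versus DMSO.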

[3] = read-out: CYP3A5 (gene 1577); assay: LTEA_HepaRG_CYP3A5: Life Technologies and Expression Analysis (LTEA) Assay for CYP3A5 using HepaRG (AID 2283493)
Outline: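 Human HepaRG hepatic cells receive 48 h chemical treatment at eight concentrations (half-log steps from 100 uM) in 0.5% DMSO. Expression of CYP3A5 is quantified by Fluidigm qRT-PCR and normalized to three reference genes.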

[4] = read-out: Fatty Acid-Binding Protein 1 (FABP1), FABP1 (gene 2168); assay: LTEA_HepaRG_FABP1: Life Technologies and Expression Analysis (LTEA) Assay for Fatty Acid-Binding Protein 1 (FABP1) using HepaRG (AID 2283494)
Outline: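 FABP1 expression by TaqMan qRT-PCR, normalised to three housekeeping genes, in HepaRG cells after 48 h chemical treatment. Eight-point half-log series topping at 100 uM in 0.5% DMSO, duplicates; gain or loss fitted relative to vehicle.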

[5] = read-out: Cytochrome P450 4A22 (Homo sapiens) (UniProt Q5TCH4); assay: LTEA_HepaRG_CYP4A22: Life Technologies and Expression Analysis (LTEA) Assay for Cytochrome P450 4A22 (CYP4A22) using HepaRG (AID 2283495)
Outline: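 Differentiated HepaRG cells in serum-free induction medium exposed 48 h in duplicate to eight half-log concentrations up to 100 uM in 0.5% DMSO. CYP4A22 mRNA quantified by TaqMan qRT-PCR, normalized to ACTB, GAPDH and POLR2A; bidirectional fit versus DMSO.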

[6] = read-out: Cytochrome P450 7A1 (Homo sapiens) (UniProt P22680); assay: LTEA_HepaRG_CYP7A1: Life Technologies and Expression Analysis (LTEA) Assay for Cytochrome P450 7A1 (CYP7A1) using HepaRG (AID 2283496)
Outline: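 HepaRG, 48 h exposure, 8-pt half-log series from 100 uM, 0.5% DMSO vehicle, duplicates. Readout: TaqMan qRT-PCR mRNA vs three housekeeping genes; bidirectional curve fit against DMSO baseline.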

[7] = read-out: Glutathione S-Transferase (GSTA2), GSTA2 (gene 2939); assay: LTEA_HepaRG_GSTA2: Life Technologies and Expression Analysis (LTEA) Assay for Glutathione S-Transferase (GSTA2) using HepaRG (AID 2283497)
Outline: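 GSTA2 transcript levels came from Fluidigm TaqMan qRT-PCR normalized to three housekeeping genes, fitted in both directions against DMSO. HepaRG cultures received chemicals for 48 h in serum-free induction medium (0.5% DMSO), 8 half-log concentrations up to 100 uM, duplicate.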

[8] = read-out: Glutamate-cysteine ligase catalytic (GCLC), GCLC (gene 2729); assay: LTEA_HepaRG_GCLC: Life Technologies and Expression Analysis (LTEA) Assay for Glutamate-cysteine ligase catalytic (GCLC) using HepaRG (AID 2283498)
Outline: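 Expression by TaqMan qRT-PCR, normalized to three housekeeping genes (ACTB, GAPDH, POLR2A), with up- or down-regulation fitted against DMSO. HepaRG cells dosed in duplicate for 48 h with 8 half-log concentrations up to 100 uM, vehicle 0.5% DMSO.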

[9] = read-out: growth arrest and DNA damage 45 (GADD45G), GADD45G (gene 10912); assay: LTEA_HepaRG_GADD45G: Life Technologies and Expression Analysis (LTEA) Assay for growth arrest and DNA damage 45 (GADD45G) using HepaRG (AID 2283499)
Outline: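 Differentiated human HepaRG cells, 48 h post-plating, exposed 48 h in serum-free induction medium to 8 half-log concentrations (top 100 uM, 0.5% DMSO) in duplicate. GADD45G mRNA measured by Fluidigm TaqMan qRT-PCR, normalized to ACTB, GAPDH, POLR2A; bidirectional fit versus DMSO.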

[10] = read-out: Glutamate-cysteine ligase regulatory (GCLM), GCLM (gene 2730); assay: LTEA_HepaRG_GCLM: Life Technologies and Expression Analysis (LTEA) Assay for Glutamate-cysteine ligase regulatory (GCLM) using HepaRG (AID 2283500)
Outline: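 Endpoint is GCLM transcript level by qRT-PCR, normalized to three housekeeping genes, after 48 h chemical exposure of human HepaRG cells (0.5% DMSO vehicle, top 100 uM, half-log dilutions). Fitting was bidirectional relative to DMSO.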

[11] = read-out: Glutathione S-transferase M3 (GSTM3), GSTM3 (gene 2947); assay: LTEA_HepaRG_GSTM3: Life Technologies and Expression Analysis (LTEA) Assay for Glutathione S-transferase M3 (GSTM3) using HepaRG (AID 2283501)
Outline: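 Differentiated human HepaRG cells were exposed in duplicate for 48 h in serum-free induction medium, 8 points from 100 uM top in half-log steps, 0.5% DMSO. GSTM3 mRNA was measured by TaqMan qRT-PCR, normalized to ACTB, GAPDH and POLR2A; bidirectional fit versus DMSO.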

[12] = read-out: Hypoxia-inducible factor 1-alpha (Homo sapiens) (UniProt Q16665); assay: LTEA_HepaRG_HIF1A: Life Technologies and Expression Analysis (LTEA) Assay for Hypoxia-inducible factor 1 (HIF1A) Trancription factor using HepaRG (AID 2283503)
Outline: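 HIF1A transcript level read by qRT-PCR (ACTB, GAPDH, POLR2A normalization) after 48 h chemical exposure of HepaRG cultures. Eight half-log concentrations, top 100 uM, 0.5% DMSO vehicle, duplicates; bidirectional curve fit against DMSO baseline.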

[13] = read-out: 3-Hydroxy-3-Methylglutaryl-CoA Synthase 2 (HMGCS2), HMGCS2 (gene 3158); assay: LTEA_HepaRG_HMGCS2: Life Technologies and Expression Analysis (LTEA) Assay for 3-Hydroxy-3-Methylglutaryl-CoA Synthase 2 (HMGCS2) using HepaRG (AID 2283504)
Outline: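 Human HepaRG cells in serum-free induction medium were exposed in duplicate for 48 h to 8-point half-log series from 100 uM top in 0.5% DMSO. HMGCS2 mRNA measured by TaqMan qRT-PCR, normalised to ACTB, GAPDH, POLR2A; bidirectional fit versus DMSO.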

[14] = read-out: Insulin Like Growth Factor 1 (IGF1), IGF1 (gene 3479); assay: LTEA_HepaRG_IGF1: Life Technologies and Expression Analysis (LTEA) Assay for Insulin Like Growth Factor 1 (IGF1) using HepaRG (AID 2283506)
Outline: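 Cells are thawed, plated and cultured 48 h, then exposed in duplicate to chemical (highest 100 uM, half-log steps, 0.5% DMSO) for another 48 h. Total RNA is analysed by Fluidigm qRT-PCR for IGF1 expression relative to vehicle.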

[15] = read-out: Intercellular Adhesion Molecule 1 (ICAM1), ICAM1 (gene 3383); assay: LTEA_HepaRG_ICAM1: Life Technologies and Expression Analysis (LTEA) Assay for Intercellular Adhesion Molecule 1 (ICAM1) using HepaRG (AID 2283507)
Outline: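 Differentiated human HepaRG cells in serum-free induction medium exposed 48 h in duplicate to 8 half-log concentrations (top 100 uM, 0.5% DMSO). ICAM1 mRNA quantified by TaqMan qRT-PCR, normalized to ACTB, GAPDH and POLR2A; bidirectional fitting versus DMSO.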

[16] = read-out: Insulin-like growth factor-binding protein 1 (IGFBP1), IGFBP1 (gene 3484); assay: LTEA_HepaRG_IGFBP1: Life Technologies and Expression Analysis (LTEA) Assay for Insulin-like growth factor-binding protein 1 (IGFBP1) using HepaRG (AID 2283508)
Outline: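 HepaRG cells, plated 48 h then switched to serum-free induction medium, exposed in duplicate for 48 h to 8-point half-log series from 100 uM in 0.5% DMSO. mRNA measured by qRT-PCR, normalized to ACTB/GAPDH/POLR2A; bidirectional fit versus DMSO.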

[17] = read-out: Interleukin 6 Receptor (IL6R), IL6R (gene 3570); assay: LTEA_HepaRG_IL6R: Life Technologies and Expression Analysis (LTEA) Assay for Interleukin 6 Receptor (IL6R) using HepaRG (AID 2283510)
Outline: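 Cells were thawed, plated and cultured 48 h, then medium was changed to serum-free induction medium. Chemicals were added in duplicate (100 uM top, half-log steps, 0.5% DMSO) for 48 h. Lysates were analyzed by qRT-PCR for IL6R expression.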

[18] = read-out: Interleukin 6 (IL6), IL6 (gene 3569); assay: LTEA_HepaRG_IL6: Life Technologies and Expression Analysis (LTEA) Assay for Interleukin 6 (IL6) using HepaRG (AID 2283509)
Outline: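 Transcript levels, normalized to three housekeeping genes, were quantified by qRT-PCR after 48 h chemical treatment of HepaRG cells. Eight-point half-log series from 100 uM in 0.5% DMSO, duplicates. Fitted both directions against DMSO baseline.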

[19] = read-out: HGF (gene 3082); assay: LTEA_HepaRG_HGF: Life Technologies and Expression Analysis (LTEA) Assay for Hepatocyte Growth Facto (HGF) using HepaRG (AID 2283505)
Outline: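 Differentiated HepaRG cells in serum-free induction medium exposed 48 h in duplicate, 8 half-log concentrations from 100 uM in 0.5% DMSO. HGF mRNA by qRT-PCR, normalised to ACTB, GAPDH, POLR2A; bidirectional fitting.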

Measured: AC50

Chain of Cytochrome P450 3A7 (Homo sapiens) (P24462 whole entry, looked up): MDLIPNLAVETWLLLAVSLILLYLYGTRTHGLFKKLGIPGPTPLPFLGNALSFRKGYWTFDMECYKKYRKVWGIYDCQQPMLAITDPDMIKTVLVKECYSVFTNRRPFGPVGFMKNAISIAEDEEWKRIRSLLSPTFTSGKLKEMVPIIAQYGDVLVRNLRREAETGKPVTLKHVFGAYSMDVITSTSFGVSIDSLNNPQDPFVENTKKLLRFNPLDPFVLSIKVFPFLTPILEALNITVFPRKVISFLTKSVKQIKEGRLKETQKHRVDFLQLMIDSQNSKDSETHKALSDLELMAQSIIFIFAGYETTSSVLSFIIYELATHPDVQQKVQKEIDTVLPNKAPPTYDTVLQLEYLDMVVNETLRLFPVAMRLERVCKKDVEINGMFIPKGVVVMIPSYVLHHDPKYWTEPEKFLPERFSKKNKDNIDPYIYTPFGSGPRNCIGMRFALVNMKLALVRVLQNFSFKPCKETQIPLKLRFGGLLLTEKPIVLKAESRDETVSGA
Chain of Hypoxia-inducible factor 1-alpha (Homo sapiens) (Q16665 whole entry, looked up): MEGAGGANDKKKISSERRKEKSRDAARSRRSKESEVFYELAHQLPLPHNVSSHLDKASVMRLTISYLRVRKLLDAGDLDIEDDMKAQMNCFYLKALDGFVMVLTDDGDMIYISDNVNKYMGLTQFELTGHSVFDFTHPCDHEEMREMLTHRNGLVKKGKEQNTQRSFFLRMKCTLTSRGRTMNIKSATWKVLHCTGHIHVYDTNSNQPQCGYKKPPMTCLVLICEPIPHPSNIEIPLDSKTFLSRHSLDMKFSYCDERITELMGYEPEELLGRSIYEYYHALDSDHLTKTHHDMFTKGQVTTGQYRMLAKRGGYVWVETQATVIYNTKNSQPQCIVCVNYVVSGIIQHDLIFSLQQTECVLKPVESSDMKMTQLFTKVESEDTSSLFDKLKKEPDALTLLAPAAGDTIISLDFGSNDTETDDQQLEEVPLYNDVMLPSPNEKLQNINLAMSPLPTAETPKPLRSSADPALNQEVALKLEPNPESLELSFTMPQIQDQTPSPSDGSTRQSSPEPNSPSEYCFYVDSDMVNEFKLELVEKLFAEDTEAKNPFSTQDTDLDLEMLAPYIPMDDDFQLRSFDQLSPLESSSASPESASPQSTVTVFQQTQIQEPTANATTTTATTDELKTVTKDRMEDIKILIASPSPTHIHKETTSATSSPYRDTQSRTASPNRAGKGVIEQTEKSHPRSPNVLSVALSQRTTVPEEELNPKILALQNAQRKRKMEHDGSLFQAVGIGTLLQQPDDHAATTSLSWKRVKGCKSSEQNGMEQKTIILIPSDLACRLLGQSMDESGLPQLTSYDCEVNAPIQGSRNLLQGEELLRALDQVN

N#Cc1c[nH]cc1-c1cccc2c1OC(F)(F)O2
active: [4] 50 µM | [5] 84.8 µM | [6] 69.9 µM | [7] 85.6 µM | [10] 93.2 µM | [11] 50 µM | [12] 83.4 µM | [13] 79.3 µM | [16] 69 µM | [17] 19.6 µM
inactive: [1] | [2] | [3] | [8] | [9] | [14] | [15]

CCOC(=O)C(C)OC(=O)c1cc(Oc2ccc(C(F)(F)F)cc2Cl)ccc1[N+](=O)[O-] (stereo unspecified)
active: [2] 5.9 µM | [3] 27.5 µM | [4] 14.5 µM | [5] 0.414 µM | [6] 50 µM | [7] 84.3 µM | [9] 3.82 µM | [13] 1.38 µM | [14] 21 µM
inactive: [1] | [8] | [10] | [11] | [12] | [15] | [16] | [17]

CCNP(=S)(OC)O/C(C)=C/C(=O)OC(C)C (stereo unspecified)
active: [2] 4.03 µM | [10] 9.92 µM | [13] 25.8 µM | [14] 50 µM
not listed: [19]
inactive: all other assays above

CCN(CC)c1nc(C)cc(OP(=S)(OC)OC)n1
active: [2] 8.23 µM | [4] 50 µM
not listed: [18]
inactive: all other assays above

CC(C)(C)C(=O)C(Oc1ccc(Cl)cc1)n1cncn1 (stereo unspecified)
active: [2] 12.1 µM | [4] 50 µM | [5] 30.1 µM
not listed: [7] | [14] | [18]
inactive: all other assays above
